Measurements reported in PubChem BioAssay (EPA / NIEHS).
Inconclusive results are not listed. Activity calls are given as the source filed them. Rule for the calls: active = hit-call score of the fitted dose curve at least 0.9, where 1 is the maximum; inconclusive = response in the unintended direction; inactive = score below 0.9.

Legend:
[1] = target: Collagenase 3 (Homo sapiens) (UniProt P45452); experiment: NVS_ENZ_hMMP13: NovaScreen (NVS) Enzymatic Assay for human Matrix Metalloproteinase-13 (MMP13) (AID 2283182)
In short: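 Recombinant MMP13 cleaving fluorescent substrate, cell-free, measured 1 h after dosing. Primary duplicate screen at 25 uM; actives tested in concentration-response up to 50 uM; loss of signal relative to DMSO.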

[2] = target: human Matrix Metalloproteinase-2 (MMP2), MMP2 (gene 4313) (UniProt P08253); experiment: NVS_ENZ_hMMP2: NovaScreen (NVS) Enzymatic Assay for human Matrix Metalloproteinase-2 (MMP2) (AID 2283184)
Chain of human Matrix Metalloproteinase-2 (MMP2), MMP2 (gene 4313) (P08253 whole entry, looked up): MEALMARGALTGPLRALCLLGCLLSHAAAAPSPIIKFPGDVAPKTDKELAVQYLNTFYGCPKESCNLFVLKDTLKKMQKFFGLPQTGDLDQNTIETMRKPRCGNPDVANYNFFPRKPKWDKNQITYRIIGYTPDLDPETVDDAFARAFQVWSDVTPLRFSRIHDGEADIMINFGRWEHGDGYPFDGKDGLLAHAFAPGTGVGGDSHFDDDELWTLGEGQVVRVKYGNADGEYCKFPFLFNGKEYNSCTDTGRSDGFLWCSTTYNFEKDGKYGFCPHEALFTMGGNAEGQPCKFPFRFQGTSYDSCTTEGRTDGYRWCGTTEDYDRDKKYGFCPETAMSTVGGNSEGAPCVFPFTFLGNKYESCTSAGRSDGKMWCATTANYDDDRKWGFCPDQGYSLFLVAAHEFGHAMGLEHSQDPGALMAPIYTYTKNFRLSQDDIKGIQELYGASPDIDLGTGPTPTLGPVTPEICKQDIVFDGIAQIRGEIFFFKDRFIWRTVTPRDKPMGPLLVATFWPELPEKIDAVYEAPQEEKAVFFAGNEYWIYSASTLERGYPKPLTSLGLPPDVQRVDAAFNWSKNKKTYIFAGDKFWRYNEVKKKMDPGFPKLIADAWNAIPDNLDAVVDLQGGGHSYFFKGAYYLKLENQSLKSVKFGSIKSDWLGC
In short: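 Compounds first screened in duplicate at a single 25 uM, with actives followed up in concentration series. Recombinant human MMP2 cleaves a fluorogenic substrate; fluorescence taken at 1 h, inhibition fitted relative to DMSO.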

[3] = target: human Matrix Metalloproteinase-3 (MMP3), MMP3 (gene 4314) (UniProt P08254); experiment: NVS_ENZ_hMMP3: NovaScreen (NVS) Enzymatic Assay for human Matrix Metalloproteinase-3 (MMP3) (AID 2283185)
In short: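 Fluorescent substrate turnover by recombinant MMP3 read after 1 h, signal loss scored against DMSO. Compounds first run in duplicate at 25 uM single dose, then actives confirmed by concentration series.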

[4] = target: human Matrix Metalloproteinase-9 (MMP9), MMP9 (gene 4318) (UniProt P14780); experiment: NVS_ENZ_hMMP9: NovaScreen (NVS) Enzymatic Assay for human Matrix Metalloproteinase-9 (MMP9) (AID 2283190);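 note: cell-free recombinant MMP9 protease activity read by fluorescent substrate signal; active means inhibition seen as loss of fluorescence signal versus DMSO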
Chain of human Matrix Metalloproteinase-9 (MMP9), MMP9 (gene 4318) (P14780 whole entry, looked up): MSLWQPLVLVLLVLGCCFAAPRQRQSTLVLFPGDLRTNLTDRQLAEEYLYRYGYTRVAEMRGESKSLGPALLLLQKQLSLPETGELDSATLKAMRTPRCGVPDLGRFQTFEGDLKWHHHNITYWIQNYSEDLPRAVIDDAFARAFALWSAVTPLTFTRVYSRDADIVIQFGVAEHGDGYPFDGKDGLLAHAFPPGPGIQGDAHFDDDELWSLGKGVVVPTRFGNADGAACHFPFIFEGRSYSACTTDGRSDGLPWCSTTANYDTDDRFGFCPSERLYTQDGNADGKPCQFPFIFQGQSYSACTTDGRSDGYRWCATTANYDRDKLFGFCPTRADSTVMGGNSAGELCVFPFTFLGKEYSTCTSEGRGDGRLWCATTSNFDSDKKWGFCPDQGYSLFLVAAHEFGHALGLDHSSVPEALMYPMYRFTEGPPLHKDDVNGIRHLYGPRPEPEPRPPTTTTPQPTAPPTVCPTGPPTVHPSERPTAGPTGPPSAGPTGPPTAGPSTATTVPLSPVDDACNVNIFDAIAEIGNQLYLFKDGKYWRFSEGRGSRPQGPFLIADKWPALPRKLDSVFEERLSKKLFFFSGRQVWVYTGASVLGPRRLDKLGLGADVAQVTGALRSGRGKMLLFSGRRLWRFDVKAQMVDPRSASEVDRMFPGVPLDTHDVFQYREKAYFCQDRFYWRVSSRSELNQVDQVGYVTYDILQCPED
In short: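 Extracted enzyme, fluorescent substrate, 1 h post-dose read. Single conc 25 uM in duplicate, then concentration series for actives. Activity = signal loss relative to DMSO negative control.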

[5] = target: human Protein Phosphatase, Mg2+/Mn2+ Dependent 1A (PPM1A), PPM1A (gene 5494) (UniProt P35813); experiment: NVS_ENZ_hPPM1A: NovaScreen (NVS) Enzymatic Assay for human Protein Phosphatase, Mg2+/Mn2+ Dependent 1A (PPM1A) (AID 2283198)
In short: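 Primary screen in duplicate at 25 uM, with actives then titrated to a maximum of 50 uM. Recombinant PPM1A dephosphorylation of fluorescent substrate measured at 1 h, with substrate and product separated by mobility shift; inhibition fitted against DMSO.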

[6] = target: human MAP Kinase-Activated Protein Kinase 2 (MAPKAPK2), MAPKAPK2 (gene 9261) (UniProt P49137); experiment: NVS_ENZ_hMAPKAPK2: NovaScreen (NVS) Enzymatic Assay for human MAP Kinase-Activated Protein Kinase 2 (MAPKAPK2) (AID 2283178)
Chain of human MAP Kinase-Activated Protein Kinase 2 (MAPKAPK2), MAPKAPK2 (gene 9261) (P49137 whole entry, looked up): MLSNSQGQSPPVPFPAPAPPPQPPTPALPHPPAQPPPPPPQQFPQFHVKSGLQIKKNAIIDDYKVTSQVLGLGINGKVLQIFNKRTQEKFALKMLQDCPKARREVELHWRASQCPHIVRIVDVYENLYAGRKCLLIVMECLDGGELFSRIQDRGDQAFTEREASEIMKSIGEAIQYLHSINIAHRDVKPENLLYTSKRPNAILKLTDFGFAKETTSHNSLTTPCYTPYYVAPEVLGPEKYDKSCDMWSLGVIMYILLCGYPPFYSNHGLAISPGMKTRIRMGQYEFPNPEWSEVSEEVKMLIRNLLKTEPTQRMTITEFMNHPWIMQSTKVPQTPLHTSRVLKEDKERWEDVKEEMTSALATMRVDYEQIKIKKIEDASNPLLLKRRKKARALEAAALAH
In short: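 Chemicals screened in duplicate at 25 uM, then to 50 uM top concentration in concentration-response, against recombinant human MAPKAPK2; substrate conversion read 1 hr post-dosing by fluorescence after electrophoretic mobility-shift separation, loss-of-signal relative to DMSO.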

[7] = target: human Phosphodiesterase 10 (PDE10), PDE10A (gene 10846) (UniProt Q9Y233); experiment: NVS_ENZ_hPDE10: NovaScreen (NVS) Enzymatic Assay for human Phosphodiesterase 10 (PDE10) (AID 2283195)
In short: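 Biochemical single-readout PDE10A assay, cell-free, extracted protein. Compounds first screened at 25 uM in duplicate, hits then titrated to 50 uM max. Activity measured after 1 h; loss-of-signal fitted against DMSO negative control.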

[8] = target: Serine/threonine-protein phosphatase PP1-alpha catalytic subunit (Homo sapiens) (UniProt P62136); experiment: NVS_ENZ_hPPP1CA: NovaScreen (NVS) Enzymatic Assay for human Protein Phosphatase 1 Aatalytic subunit Alpha (PPP1CA) (AID 2283200)
In short: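 Chemicals were first screened in duplicate at 25 uM, and those passing threshold (e.g. 30% inhibition) were run as concentration series to 50 uM. Cell-free recombinant protein, 1.33 h read, fluorescent substrate/product mobility-shift detection, normalised to DMSO.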

[9] = target: Tyrosine-protein phosphatase non-receptor type 11 (Homo sapiens) (UniProt Q06124); experiment: NVS_ENZ_hPTPN11: NovaScreen (NVS) Enzymatic Assay for human Protein Tyrosine Phosphatase Non-receptor Type 11 (PTPN11) (AID 2283202)
Chain of Tyrosine-protein phosphatase non-receptor type 11 (Homo sapiens) (Q06124 whole entry, looked up): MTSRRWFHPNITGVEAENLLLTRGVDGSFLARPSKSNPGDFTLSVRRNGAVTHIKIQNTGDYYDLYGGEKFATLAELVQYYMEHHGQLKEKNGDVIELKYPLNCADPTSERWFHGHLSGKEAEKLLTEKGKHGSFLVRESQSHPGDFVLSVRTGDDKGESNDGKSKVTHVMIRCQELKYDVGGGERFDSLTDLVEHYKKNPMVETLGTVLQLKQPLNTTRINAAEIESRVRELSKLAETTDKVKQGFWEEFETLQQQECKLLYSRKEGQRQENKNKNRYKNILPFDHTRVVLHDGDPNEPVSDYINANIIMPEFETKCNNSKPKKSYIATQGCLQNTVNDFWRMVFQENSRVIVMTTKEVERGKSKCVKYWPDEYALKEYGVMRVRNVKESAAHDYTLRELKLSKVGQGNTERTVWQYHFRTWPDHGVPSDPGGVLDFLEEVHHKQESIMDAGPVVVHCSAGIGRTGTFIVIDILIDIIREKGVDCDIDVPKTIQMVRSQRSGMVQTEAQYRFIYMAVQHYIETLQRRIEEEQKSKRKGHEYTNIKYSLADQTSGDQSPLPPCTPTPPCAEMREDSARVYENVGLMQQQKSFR
In short: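 Compounds first tested in duplicate at 25 uM; those reaching ~30% inhibition rerun in singleton concentration-response, top 50 uM. Phosphatase activity measured after 0.5 h by fluorescence with mobility-shift separation, relative to DMSO.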

[10] = target: Tyrosine-protein phosphatase non-receptor type 14 (Homo sapiens) (UniProt Q15678); experiment: NVS_ENZ_hPTPN14: NovaScreen (NVS) Enzymatic Assay for human Protein Tyrosine Phosphatase Non-receptor Type 14 (PTPN14) (AID 2283206)
In short: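 Fluorescent substrate turnover by recombinant human PTPN14 was measured 0.5 h after compound addition, with substrate and product separated by mobility shift. Single-point screening at 25 uM, then concentration-response up to 50 uM for chemicals meeting threshold (e.g., 30% inhibition).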

[11] = target: human Protein Tyrosine Phosphatase Non-receptor Type 4 (PTPN4), PTPN4 (gene 5775) (UniProt P29074); experiment: NVS_ENZ_hPTPN4: NovaScreen (NVS) Enzymatic Assay for human Protein Tyrosine Phosphatase Non-receptor Type 4 (PTPN4) (AID 2283208)
Chain of human Protein Tyrosine Phosphatase Non-receptor Type 4 (PTPN4), PTPN4 (gene 5775) (P29074 whole entry, looked up): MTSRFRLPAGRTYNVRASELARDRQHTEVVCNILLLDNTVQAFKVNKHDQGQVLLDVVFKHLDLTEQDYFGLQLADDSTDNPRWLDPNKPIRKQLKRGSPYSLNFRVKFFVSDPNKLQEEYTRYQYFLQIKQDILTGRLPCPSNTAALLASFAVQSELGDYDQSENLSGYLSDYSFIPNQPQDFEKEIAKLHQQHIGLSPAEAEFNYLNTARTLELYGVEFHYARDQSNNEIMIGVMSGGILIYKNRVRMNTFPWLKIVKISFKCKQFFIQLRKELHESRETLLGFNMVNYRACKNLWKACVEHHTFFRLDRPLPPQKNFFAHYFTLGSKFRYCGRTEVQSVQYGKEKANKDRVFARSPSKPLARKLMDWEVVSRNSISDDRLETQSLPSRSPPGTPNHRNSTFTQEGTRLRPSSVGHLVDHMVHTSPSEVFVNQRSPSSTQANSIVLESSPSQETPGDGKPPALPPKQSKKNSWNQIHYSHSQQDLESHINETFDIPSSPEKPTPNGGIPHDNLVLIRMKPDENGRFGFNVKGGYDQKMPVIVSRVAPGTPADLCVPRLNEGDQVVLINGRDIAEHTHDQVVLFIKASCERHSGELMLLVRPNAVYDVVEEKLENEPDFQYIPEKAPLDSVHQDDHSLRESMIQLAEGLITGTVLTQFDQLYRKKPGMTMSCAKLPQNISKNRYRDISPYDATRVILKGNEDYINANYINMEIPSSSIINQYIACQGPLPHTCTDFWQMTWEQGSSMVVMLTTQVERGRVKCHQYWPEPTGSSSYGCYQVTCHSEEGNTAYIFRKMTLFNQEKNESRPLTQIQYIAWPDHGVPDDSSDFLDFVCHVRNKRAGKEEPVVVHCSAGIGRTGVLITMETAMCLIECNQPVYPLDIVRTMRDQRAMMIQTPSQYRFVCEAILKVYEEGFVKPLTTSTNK
In short: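 Screened in duplicate at 25 uM, with hits then titrated to a top concentration of 50 uM. Recombinant Sf9-derived PTPN4 turnover was read by fluorescence with electrophoretic separation, 1.33 h after compound addition. DMSO served as baseline.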

[12] = target: human Phosphodiesterase 4A1 (PDE4A1), PDE4A (gene 5141) (UniProt P27815); experiment: NVS_ENZ_hPDE4A1: NovaScreen (NVS) Enzymatic Assay for human Phosphodiesterase 4A1 (PDE4A1) (AID 2283191)
Chain of human Phosphodiesterase 4A1 (PDE4A1), PDE4A (gene 5141) (P27815 whole entry, looked up): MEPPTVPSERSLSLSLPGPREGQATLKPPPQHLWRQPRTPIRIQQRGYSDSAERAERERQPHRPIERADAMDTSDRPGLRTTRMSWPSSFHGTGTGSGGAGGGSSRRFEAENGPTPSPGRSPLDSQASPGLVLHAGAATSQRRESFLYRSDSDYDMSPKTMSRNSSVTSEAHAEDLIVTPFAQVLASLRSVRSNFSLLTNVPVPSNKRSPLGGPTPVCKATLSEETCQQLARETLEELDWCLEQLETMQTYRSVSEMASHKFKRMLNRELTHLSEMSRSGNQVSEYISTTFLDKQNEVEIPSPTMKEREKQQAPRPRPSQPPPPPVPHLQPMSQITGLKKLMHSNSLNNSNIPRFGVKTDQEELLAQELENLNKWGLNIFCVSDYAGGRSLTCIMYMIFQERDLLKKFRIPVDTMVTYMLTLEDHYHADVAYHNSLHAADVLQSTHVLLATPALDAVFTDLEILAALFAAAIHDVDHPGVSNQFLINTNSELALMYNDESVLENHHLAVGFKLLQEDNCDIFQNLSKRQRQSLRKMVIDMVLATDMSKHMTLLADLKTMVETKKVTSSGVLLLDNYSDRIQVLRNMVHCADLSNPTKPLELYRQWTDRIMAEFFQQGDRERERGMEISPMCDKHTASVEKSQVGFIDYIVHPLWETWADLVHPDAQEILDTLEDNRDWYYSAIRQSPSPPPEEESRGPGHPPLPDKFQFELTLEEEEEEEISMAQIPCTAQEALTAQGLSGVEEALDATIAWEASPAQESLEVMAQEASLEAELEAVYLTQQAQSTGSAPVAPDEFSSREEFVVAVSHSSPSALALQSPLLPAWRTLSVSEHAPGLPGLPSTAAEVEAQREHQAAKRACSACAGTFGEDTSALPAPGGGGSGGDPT
In short: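 Fluorescent substrate turnover by recombinant PDE4A1 read after 1 h by mobility-shift separation. Primary duplicate screen at 25 uM; hits retested in concentration series with a 50 uM maximum, relative to DMSO.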

[13] = target: Tyrosine-protein phosphatase non-receptor type 13 (Homo sapiens) (UniProt Q12923); experiment: NVS_ENZ_hPTPN13: NovaScreen (NVS) Enzymatic Assay for human Protein Tyrosine Phosphatase Non-receptor Type 13 (PTPN13) (AID 2283205)
In short: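 Screened first at a single 25 uM in duplicate; compounds passing the threshold (e.g. 30% inhibition) were rerun in concentration series, top 50 uM. Recombinant enzyme, fluorescent substrate, mobility-shift separation, 0.5 h read. Data fitted as inhibition relative to DMSO.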

[14] = target: Mitogen-activated protein kinase 3 (Homo sapiens) (UniProt P27361); experiment: NVS_ENZ_hMAPK3: NovaScreen (NVS) Enzymatic Assay for human Mitogen-Activated Protein Kinase 3 (MAPK 3) (AID 2283177)
Chain of Mitogen-activated protein kinase 3 (Homo sapiens) (P27361 whole entry, looked up): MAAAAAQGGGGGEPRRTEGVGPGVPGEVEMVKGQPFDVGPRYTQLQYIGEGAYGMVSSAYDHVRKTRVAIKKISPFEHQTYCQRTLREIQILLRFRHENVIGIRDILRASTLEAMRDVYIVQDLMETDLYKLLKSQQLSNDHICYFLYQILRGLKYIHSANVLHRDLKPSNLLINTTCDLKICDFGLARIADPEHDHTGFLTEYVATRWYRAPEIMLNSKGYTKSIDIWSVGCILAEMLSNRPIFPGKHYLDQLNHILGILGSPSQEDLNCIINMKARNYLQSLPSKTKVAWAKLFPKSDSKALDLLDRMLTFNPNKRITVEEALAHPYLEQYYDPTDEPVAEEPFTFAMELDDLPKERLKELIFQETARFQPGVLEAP
In short: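 Chemicals were first tested in duplicate at 25 uM, with hits re-run as concentration series (max 50 uM). Recombinant enzyme activity, measured 1 h post-dose in a cell-free format, was read by fluorescence/mobility shift relative to DMSO.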

[15] = target: human Matrix Metalloproteinase-7 (MMP7), MMP7 (gene 4316) (UniProt P09237); experiment: NVS_ENZ_hMMP7: NovaScreen (NVS) Enzymatic Assay for human Matrix Metalloproteinase-7 (MMP7) (AID 2283183)
Chain of human Matrix Metalloproteinase-7 (MMP7), MMP7 (gene 4316) (P09237 whole entry, looked up): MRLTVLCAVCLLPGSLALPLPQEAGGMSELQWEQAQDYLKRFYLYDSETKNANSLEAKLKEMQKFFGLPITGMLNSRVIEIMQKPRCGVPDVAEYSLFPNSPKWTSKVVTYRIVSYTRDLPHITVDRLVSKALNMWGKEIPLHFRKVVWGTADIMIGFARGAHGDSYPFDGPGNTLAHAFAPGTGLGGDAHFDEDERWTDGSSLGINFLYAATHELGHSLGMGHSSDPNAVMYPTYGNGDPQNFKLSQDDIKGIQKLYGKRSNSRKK
In short: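 Compounds first tested at 25 uM in duplicate, then at up to 50 uM in concentration series if active. Protease activity measured by fluorescence intensity 1 h after dosing, with fitting relative to DMSO.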

[16] = target: human Phosphoinositide 3-kinase alpha (PI3Ka), PIK3CA (gene 5290) (UniProt P42336); experiment: NVS_ENZ_hPI3Ka: NovaScreen (NVS) Enzymatic Assay for human Phosphoinositide 3-kinase alpha (PI3Ka) (AID 2283196)
In short: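 Fluorescence/mobility-shift readout of substrate conversion by recombinant enzyme, 1 h post-dosing. Primary screen in duplicate at 25 uM; actives (e.g. ≥30% inhibition) retested in singleton concentration-response, top concentration 50 uM.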

[17] = target: cAMP-dependent protein kinase catalytic subunit alpha (Homo sapiens) (UniProt P17612); experiment: NVS_ENZ_hPKA: NovaScreen (NVS) Enzymatic Assay for human Protein Kinase A (PKA) (AID 2283192)
In short: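 Cell-free kinase activity read by fluorescence after mobility-shift separation of substrate and product, 1 h post-dosing. Single-concentration duplicate screen (25 uM) preceded singleton concentration series (top 50 uM); loss of signal versus DMSO.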

[18] = target: Tyrosine-protein phosphatase non-receptor type 12 (Homo sapiens) (UniProt Q05209); experiment: NVS_ENZ_hPTPN12: NovaScreen (NVS) Enzymatic Assay for human Protein Tyrosine Phosphatase Non-receptor Type 12 (PTPN12) (AID 2283204)
In short: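 Single-concentration duplicates (25 uM) preceded singleton concentration-response up to 50 uM for chemicals passing threshold. Cell-free recombinant PTPN12 activity was read 1.33 h after dosing via fluorescence after mobility-shift separation; loss of signal versus DMSO.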

How did the AC50 [1] turn out when `O=C(O)CCN(C1(C(=O)NO)CCCC1)S(=O)(=O)c1ccc(Oc2ccc(F)cc2)cc1` was run?
The AC50 was 0.0041 µM (active).

What about the AC50 [2] of the same compound?
The AC50 was 0.0139 µM (active).

And the AC50 [3]?
The AC50 was 8.47 µM (active).

And the AC50 [4]?
Its AC50 is 0.00365 µM (active).

And the outcome [5]?
The outcome was “inactive”.

`COC(=O)c1c(Cl)c(Cl)c(C(=O)OC)c(Cl)c1Cl` was tested. Which outcome [1] did it give?
Its outcome is “inactive”.

With `Nc1nc2ncc(CNc3ccc(C(=O)N[C@@H](CCC(=O)O)C(=O)O)cc3)nc2c(=O)[nH]1` as the compound, how does the AC50 [6] read?
Its AC50 is 37.4 µM (active).

What about the outcome [7] of the same compound?
Its outcome is “inactive”.

And the AC50 [8]?
Its AC50 is 8.97 µM (active).

What about the AC50 [9] of the same compound?
Its AC50 is 30.2 µM (active).

What about the AC50 [10] of the same compound?
Its AC50 is 14.9 µM (active).

And the AC50 [11]?
The AC50 was 41.9 µM (active).

How did the outcome [6] turn out when `Nc1ccc(Nc2ccccc2)cc1` was run?
Its outcome is “inactive”.

And the AC50 [1]?
Its AC50 is 5.61 µM (active).

How did the AC50 [1] turn out when `CNS(=O)(=O)c1cc(C(=O)N2CCC(CCN3C4CCC3CC(n3c(C)nc5ccccc53)C4)(c3cccc(F)c3)CC2)c(Cl)cc1F` (stereo not given) was run?
Its AC50 is 14.5 µM (active).

What about the AC50 [2] of the same compound?
Its AC50 is 8.32 µM (active).

And the AC50 [4]?
The AC50 was 8.37 µM (active).

And the outcome [12]?
The outcome was “inactive”.

And the outcome [13]?
The outcome was “inactive”.

Which AC50 [1] does the source give for `CC(C)(O)c1coc(S(=O)(=O)NC(=O)Nc2c3c(cc4c2CCC4)CCC3)c1` here?
Its AC50 is 20.6 µM (active).

And the outcome [5]?
Its outcome is “inactive”.

What does the source list for `O=C(O)c1cccc(N(Cc2cccnc2)c2ccc(OC(F)F)c(OC(F)F)c2)c1`?
outcome [14]: inactive; AC50 [12]: 0.00437 µM (active)

With `CC(C)CCO` as the compound, how does the outcome [15] read?
Its outcome is “inactive”.

What about the outcome [3] of the same compound?
The outcome was “inactive”.

For `CC[C@H](C)C(=O)O[C@H]1C[C@@H](C)C=C2C=C[C@H](C)[C@H](CC[C@@H]3C[C@@H](O)CC(=O)O3)[C@H]21`, which outcome [14] is on record?
The outcome was “inactive”.

What about the outcome [15] of the same compound?
Its outcome is “inactive”.

And the outcome [2]?
Its outcome is “inactive”.

What about the outcome [4] of the same compound?
Its outcome is “inactive”.

And the outcome [16]?
The outcome was “inactive”.

And the outcome [9]?
Its outcome is “inactive”.

How did the outcome [1] turn out when `CC(C)CCCCCCCOC(=O)CCCCC(=O)OCCCCCCCC(C)C` was run?
The outcome was “inactive”.

Which results are given for `O=C(O)c1cc(N=Nc2ccc(S(=O)(=O)Nc3ccccn3)cc2)ccc1O`?
outcome [6]: inactive; AC50 [1]: 19.5 µM (active); outcome [2]: inactive; AC50 [4]: 7.16 µM (active); outcome [12]: inactive; outcome [17]: inactive; AC50 [7]: 5.28 µM (active); outcome [16]: inactive; outcome [9]: inactive; outcome [18]: inactive; outcome [13]: inactive; outcome [10]: inactive; outcome [11]: inactive
